# Assay results as given in PubChem BioAssay (NCI).
# This is part of a sample that, as a whole, favours compounds with a hit. Of some 83,000 tested, about 20% had one in any assay.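 Activity criterion: percent growth below 10, measured after cells in 96-well plates were exposed to a single compound concentration for 48 hours.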 Unmarked numbers belong to inactive results. Calls of active or inactive are those of the source.
# Tested on: MDA-MB-468 breast
# Assay: NCI-60 one-dose screen, 48 h (100 = growth as untreated, 0 = no growth, -100 = all killed)
# Conditions: 10 µM unless noted
row,Compound,growth
1,NC(=S)N=Nc1c(O)c2ccccc2c2ccccc12,88.3%
2,CN1CCn2c(c(Sc3ccc(C(=O)NO)cc3)c3ccccc32)C1=O,-39.2% (active)
3,COc1ccc(C(=O)c2cc(F)c(F)c(OC)c2F)cc1OC(=O)CCl,61.3%
4,C#Cc1nc(C2=C(C)C(OC(=O)CCC(=O)O)CC2)cs1 (stereo not given),99.6%
5,Brc1ccc(Nc2nc3ccccc3nc2Nc2ccc(Br)cc2)cc1,-48.6% (active)
6,CCCCOc1ccc(/C=N/Nc2cc(C)nc3ccc(Br)cc23)cc1,32.2%
7,COc1ccc(S(=O)(=O)n2cc(C=O)c3ccccc32)c(OC)c1,84.7%
8,COc1ccc(Br)cc1NC(=O)Nc1cccc2c1ccn2Cc1ccnc(N)c1,-14.4% (active)
9,Nc1n[nH]c2ccc([C@@H]3Nc4cc5c(cc4[C@H]4C6CCC(C6)[C@@H]34)C(=O)NC5)cc12 (stereo not given in full),-9.96% (active)
10,N=C(N)c1ccc(-c2ccc(-c3ccc(F)cc3)s2)s1,-77% (active)
11,CC(=O)Nc1nc2c(s1)CCc1c-2cn(S(=O)(=O)c2ccccc2)c1-c1ccccc1,61.6%
12,Cc1nc(N)sc1C(=O)NCCO,96.8%
13,O=C(CCCCCCN1CC(=O)N2[C@@H](c3ccccc3Br)c3[nH]c4ccccc4c3C[C@H]2C1=O)NO,36.2%
14,C[C@H](c1nc2ccc(N)cc2[nH]1)[C@H]1CC[C@H]2[C@@H]3CCC4=CC(=O)CC[C@]4(C)[C@H]3CC[C@]12C,68.1%
15,O=C(/C=C/c1cc([N+](=O)[O-])ccc1Cl)c1ccccc1,57.6%
